From PubChem
Shown are actives, neighbours in structure and some others; about 3% of the full set was active somewhere.
HIF-2a block: blocks HIF-2a reporter activity. inhibition, % at 18.8 µM. AID 624352. 786-0 RCC cells HIF-2a reporter, luciferase luminescence, overnight. 360,000 compounds, 0.72% hits;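 active = inhibition of the luminescence signal of 40% or more relative to plate controls, in a single-dose primary screen at 18.75 µM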
CF NFkB block: cystic fibrosis NF-kB activation inhibition. 360,000 compounds, 0.86% hits. inhibition, % at 5 µM. KKLEB NF-kB-GFP reporter, PAF-induced, GFP fluorescence overnight;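 active = at least 50% inhibition at 5 µM, scaled per plate between neutral and stimulator controls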;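 note: PAF is a Pseudomonas aeruginosa culture filtrate used as stimulus; plate controls were PAF-stimulated DMSO wells for no effect and unstimulated DMSO wells for full effect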
EBV LMP1 NFkB: inhibitors of Epstein-Barr LMP1-induced NF-kappaB reporter. 350,000 compounds, 0.69% hits. LMP1-induced NF-kappaB luciferase reporter cells, luminescence. inhibition, % at 12.5 µM. AID 504558; in the data active = inhibition above about 41%; inconclusive = no clear call, values can overlap the other calls;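 note: 0% = neutral control wells and 100% = reference inhibitor control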
Peg3 prom inh-1: Peg3 promoter activity inhibition; HeLa PEG-Prom luciferase reporter, luminescence, overnight; inhibition, % at 20 µM; 360,000 compounds, 1.7% hits; AID 588405;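 active = inhibition of at least 50% at 20 µM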
TRPM1 prom inh: MITF TRPM1 promoter inhibition in SK-MEL-5 cells; SK-MEL-5 TRPM1 promoter luciferase, 24 h; inhibition, % at 12.5 µM; 330,000 compounds, 0.83% hits; AID 488899;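 active = mean inhibition across replicates of 60% or more, whatever share of single replicates reaches that level; inconclusive = some that reach 60%, reason not given; inactive = mean inhibition across replicates below 60%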
KKLEB tox: counter-screen for CF NF-kB inhibitors: cytotoxicity | activity change (cytotoxicity), % at 5 µM | KKLEB CF airway cells viability, ATPlite luminescence, overnight; active compounds read low; cells stimulated with P. aeruginosa culture filtrate | 360,000 compounds, 0.36% hits;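 active = corrected activity change at or below -50% at 5 µM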
Peg3 prom inh-2: Peg3 promoter inhibition confirmation | shares compounds with Peg3 prom inh-1 | HeLa PEG-Prom luciferase reporter, luminescence, overnight | inhibition, % at 20 µM | 1,300 compounds, 84% hits;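 active = at 20 µM dose, 40% or more inhibition averaged across four replicates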
CF NFkB conf: confirmation of cystic fibrosis induced NF-kB inhibitors; KKLEB CF airway cells, PAF-induced NF-kB-GFP fluorescence, overnight; inhibition, % at 5 µM; 1,300 compounds, 64% hits; AID 602472; shares compounds with CF NFkB block; in the data active = inhibition above about 40%;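 note: stimulus PAF is a Pseudomonas aeruginosa filtrate and not platelet activating factor; plate controls were DMSO wells with stimulus for no effect and unstimulated DMSO wells for full effect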
Mdm2 MdmX conf: confirmation of inhibitors of human Mdm2/MdmX interaction, set 2. shares compounds with HIF-2a block. SaOS-2 split-luciferase Mdm2/MdmX complementation, luminescence. inhibition, % at 8 µM. 740 compounds, 99% hits;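 active = mean inhibition of the luminescence signal across two replicates at or above 26 percent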
Target sequence (O15151 whole entry, looked up): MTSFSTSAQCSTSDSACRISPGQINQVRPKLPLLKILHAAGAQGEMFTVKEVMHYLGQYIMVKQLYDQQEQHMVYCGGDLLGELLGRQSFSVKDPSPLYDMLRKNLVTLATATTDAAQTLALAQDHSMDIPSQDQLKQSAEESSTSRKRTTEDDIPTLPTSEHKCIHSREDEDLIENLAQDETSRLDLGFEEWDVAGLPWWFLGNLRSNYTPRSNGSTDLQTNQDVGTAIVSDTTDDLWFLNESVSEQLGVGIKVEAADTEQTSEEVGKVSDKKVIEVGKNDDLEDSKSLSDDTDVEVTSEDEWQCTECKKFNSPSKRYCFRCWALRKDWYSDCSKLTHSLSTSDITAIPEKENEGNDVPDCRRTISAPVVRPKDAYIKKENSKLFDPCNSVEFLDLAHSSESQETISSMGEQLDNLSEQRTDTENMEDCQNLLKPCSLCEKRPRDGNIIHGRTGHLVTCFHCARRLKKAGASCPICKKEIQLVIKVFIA
Target sequence (Q00987 whole entry, looked up): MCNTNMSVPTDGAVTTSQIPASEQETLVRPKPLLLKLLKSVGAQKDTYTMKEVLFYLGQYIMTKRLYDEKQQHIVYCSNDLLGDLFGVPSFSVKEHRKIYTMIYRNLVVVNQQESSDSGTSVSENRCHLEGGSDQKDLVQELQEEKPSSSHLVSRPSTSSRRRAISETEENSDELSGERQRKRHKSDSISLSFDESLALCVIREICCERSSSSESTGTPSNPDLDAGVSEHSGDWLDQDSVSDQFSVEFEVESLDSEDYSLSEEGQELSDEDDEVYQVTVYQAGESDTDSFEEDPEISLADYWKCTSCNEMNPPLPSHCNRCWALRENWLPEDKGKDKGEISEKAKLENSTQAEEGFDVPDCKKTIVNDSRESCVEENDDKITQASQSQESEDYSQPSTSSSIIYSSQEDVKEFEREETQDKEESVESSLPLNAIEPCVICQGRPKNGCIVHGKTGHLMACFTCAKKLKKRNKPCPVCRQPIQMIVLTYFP
HIF-2a conf: HIF-2a inhibition, single concentration confirmation | shares compounds with HIF-2a block | 786-0 RCC cells, HIF-2a luciferase reporter luminescence, overnight | inhibition, % at 18.8 µM | 1,800 compounds, 56% hits;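 active = mean inhibition across four replicates of at least 40 percent at the single tested concentration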
HIF-1a cs: counter-screen for HIF-2a inhibitors: HIF-1a inhibition in MiaPaCa-2 cells; shares compounds with HIF-2a block; MiaPaCa-2 HIF-1a luciferase reporter, desferoxamine, overnight; inhibition, % at 18.8 µM; 1,800 compounds, 72% hits;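 active = mean inhibition of the reporter signal across four replicates at the single tested dose of 50% or more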
* marks the source's active call; other numbers are inactive results; u = inconclusive; x = no result shown.

SMILES | HIF-2a block | CF NFkB block | EBV LMP1 NFkB | Peg3 prom inh-1 | TRPM1 prom inh | KKLEB tox | Peg3 prom inh-2 | HIF-2a conf | HIF-1a cs | others
CCOC(=O)C[C@@H]1OC[C@H](CO)N1S(=O)(=O)c1ccc(C)cc1 | 5 | x | x | x | x | x | x | x | x
COc1ccc(Nc2nc(N)nc(CCl)n2)cc1 | -81 | 28 | -13 | -59 | -66 | -20 | x | x | x
C[C@@H]1CCCCO[C@H](CN(C)S(=O)(=O)c2ccc(F)cc2)[C@@H](C)CN([C@H](C)CO)C(=O)c2cc(NC(=O)Nc3ccc(C(F)(F)F)cc3)ccc2O1 | -1 | -10 | 3 | 20 | x | 4 | x | x | x
O=[N+]([O-])c1ccc(-c2ccc(/C=N/Nc3nc(NCc4ccccc4)nc(N4CCOCC4)n3)o2)cc1 | 59* | 51* | -83 | 99* | 77* | -90* | 80* | 16 | 41 | Mdm2 MdmX conf=102*
CCN(CC(=O)Nc1c(F)cccc1F)C(=O)c1cccn1C | -1 | 22 | 1 | -11 | x | -13 | x | x | x
CC(O)(c1cccnc1)c1nc(-c2cccc(C(F)(F)F)c2)cs1 (configuration not stated) | -5 | 6 | x | -4 | x | -5 | x | x | x
COC(=O)[C@@]12C[C@@H](CC(=O)N3CCCCC3)C(=O)N(Cc3ccccc3)C1=CCC(C)(C)C2 | 8 | x | x | x | x | x | x | x | x
CN1C(=O)[C@@](O)(c2cn(C)c3ccccc23)c2cc(Br)ccc21 | 9 | x | x | x | x | x | x | x | x
Nc1c(-c2ccc(F)c(F)c2)nc2ncccn12 | -10 | x | x | x | x | x | x | x | x
COc1ccc(-c2nc(-c3ccccn3)no2)cc1 | 88* | -36 | 81* | 89* | 87* | -80* | 86* | 95* | 98* | Mdm2 MdmX conf=96*
CC(=O)N(C)c1ccc(N=C2C(=O)Nc3ccccc32)cc1 | 16 | -5 | 1 | 20 | 9 | 2 | x | x | x
COc1ccc(-c2cc3nc(C)n(N)c(=O)c3s2)cc1 | 87* | -17 | 76* | 95* | 79* | -39 | 95* | x | x | Mdm2 MdmX conf=95*
CC1(C(=O)NS(=O)(=O)C2CC2)CCN(C(=O)c2ccccc2OC(F)(F)F)C1 (configuration not stated) | 9 | 14 | x | 1 | x | -13 | x | x | x
COc1cccc(CNc2nc3cc(-c4ccccc4)sc3c(=O)n2C)c1 | -102 | -2 | x | -20 | x | -2 | x | x | x
Cc1cc(C(=O)Nc2cccc(C(=O)O)c2)oc1C | 81* | 6 | 66* | 82* | 87* | -3 | 52* | 78* | -15
Cc1nc2ncnn2c(C)c1CCC(=O)N1CCN(c2ccccn2)CC1 | 8 | -1 | -4 | 9 | 14 | 1 | x | x | x
COc1ccccc1N(CC(=O)Nc1ccccc1C)S(C)(=O)=O | 1 | -14 | 3 | 15 | 3 | 2 | x | x | x
CCOC(=O)N1CCN(CC(=O)Nc2nccs2)CC1 | 18 | 6 | 0 | -7 | x | 1 | x | x | x
CC1(C)CC(=O)C=C(c2ccc(COC(=O)Cc3ccccc3)cc2)C1=O | -2 | -3 | -3 | -9 | x | 13 | x | x | x
COC(=O)Cc1[nH]n(-c2nc3ccccc3s2)c(=O)c1C(C)=Nc1ccc(Cl)cc1 | 85* | 11 | 38 | 94* | 80* | -15 | 94* | 93* | 102*
Cc1ccc(/C=N/Nc2ccc(C(=O)O)cc2)s1 | 65* | -10 | 70* | 69* | 81* | -4 | 62* | 82* | 76*
Cc1cc(C)c2sc(NNC(=O)c3ccc(S(=O)(=O)N4CCc5ccccc5C4)cc3)nc2c1 | 4 | 12 | 49* | 59* | 72* | -12 | 76* | x | x | Mdm2 MdmX conf=87*
O=C1c2cccc3cc([N+](=O)[O-])cc(c23)C(=O)N1CCN1CCCC1 | -50 | -190 | 74* | 112* | 84* | -20 | 99* | x | x | Mdm2 MdmX conf=101*
COc1ccc(-c2cc(NC=O)c3ncc(-c4cnn(C)c4)n3c2)cc1 | -4 | -12 | x | 22 | x | -11 | x | x | x
C=C1CC(COc2ccc3c(C)c(Cl)c(=O)oc3c2)(c2ccccc2)OC1=O (configuration not stated) | 85* | 91* | 1 | 98* | 101* | -71* | 98* | 71* | 105*
SMILES | HIF-2a block | CF NFkB block | EBV LMP1 NFkB | Peg3 prom inh-1 | TRPM1 prom inh | KKLEB tox | Peg3 prom inh-2 | HIF-2a conf | HIF-1a cs | others
CC1=NOC(=O)/C1=C\c1ccc(-c2ccc(Cl)c(C(=O)O)c2)o1 | 16 | -19 | -9 | 0 | 3 | 13 | x | x | x
Cc1ccc(S(=O)(=O)N2[C@@H](CO)CO[C@H]2CC(=O)c2cccs2)cc1 | -9 | x | x | x | x | x | x | x | x
O=C(C1CCN(CCc2ccccc2)CC1)N1CCOCC1 | -7 | 2 | 1 | -5 | -13 | 7 | x | x | x
Cn1nnnc1Sc1ncnc2scc(-c3cccc(S(C)(=O)=O)c3)c12 | 63* | 52* | 47* | 100* | 78* | -14 | x | 32 | 66* | CF NFkB conf=17
Cc1cc(-c2ccc(C(C)C)c(S(=O)(=O)N3CCOc4ccccc43)c2)on1 | 17 | 8 | 5 | 16 | 3 | -4 | x | x | x
Cc1cc(C(=O)CN2C(=O)c3ccccc3S2(=O)=O)c(C)n1CC1CCCO1 (configuration not stated) | 92* | -14 | 80* | 96* | 83* | -8 | 93* | 98* | 104*
COc1ccc(OCc2cccc(C(=O)Nc3ccc(CN4CCCCC4)cc3)c2)cc1 | -35 | 17 | 9 | -162 | -13 | -20 | x | x | x
O=C(Nc1cc(Cl)ccc1Cl)P(=O)(O)c1ccccc1 | 13 | 3 | -16 | 5 | 5 | -1 | x | x | x
O=C(O)c1ccc(N/N=C/c2ccc(OC(=O)c3ccccc3Cl)cc2)cc1 | 81* | 13 | 25 | 64* | 12 | 1 | 58* | 84* | 80*
CCCN1C=CC(=C2C(=O)c3ccccc3C2=O)C=C1 | 90* | -4 | 87* | 105* | 105* | -61* | 94* | x | x | Mdm2 MdmX conf=99*
Cc1ccc(N(Cc2cc(=O)[nH]c3ccccc23)C(=O)CCl)c(C)c1 | 19 | 42 | 47* | 71* | u | -15 | 76* | x | x | Mdm2 MdmX conf=101*
CC(=O)Nc1ccc(Nc2nc(-c3sc(NC(C)=O)nc3C)cs2)cc1 | 68* | 67* | 22 | 34 | 19 | -14 | x | 66* | 91* | CF NFkB conf=87*
